From PubChem BioAssay AID559 (PCMD, 2006) come the findings set out here.

Broadly, the inhibition is the change of the read-out against control, counted positive when it falls.

Screen size: about 62,000 compounds; about 100 (0.2%) were called active. The sample holds actives, similar compounds and a random draw of the others, so the mix is not that of the screen. Unmarked numbers belong to inactive results. Cut-off read from the data, not from the text of the source: active = inhibition above about 20%; inactive = the rest.

For the test, the target named is DNA-directed RNA polymerase subunit beta (Escherichia coli (strain K12)) (UniProt P0A8V2). Nature of the test: E. coli RNAP inhibitors, biochemical (AID 559).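 Note: 0% = enzyme without compound and 100% = no enzyme blank.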 The settings on record: fluorescence transcription assay, active compounds read high,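 tested at 10 µM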.
Sequence of DNA-directed RNA polymerase subunit beta (Escherichia coli (strain K12)) (P0A8V2 whole entry, looked up): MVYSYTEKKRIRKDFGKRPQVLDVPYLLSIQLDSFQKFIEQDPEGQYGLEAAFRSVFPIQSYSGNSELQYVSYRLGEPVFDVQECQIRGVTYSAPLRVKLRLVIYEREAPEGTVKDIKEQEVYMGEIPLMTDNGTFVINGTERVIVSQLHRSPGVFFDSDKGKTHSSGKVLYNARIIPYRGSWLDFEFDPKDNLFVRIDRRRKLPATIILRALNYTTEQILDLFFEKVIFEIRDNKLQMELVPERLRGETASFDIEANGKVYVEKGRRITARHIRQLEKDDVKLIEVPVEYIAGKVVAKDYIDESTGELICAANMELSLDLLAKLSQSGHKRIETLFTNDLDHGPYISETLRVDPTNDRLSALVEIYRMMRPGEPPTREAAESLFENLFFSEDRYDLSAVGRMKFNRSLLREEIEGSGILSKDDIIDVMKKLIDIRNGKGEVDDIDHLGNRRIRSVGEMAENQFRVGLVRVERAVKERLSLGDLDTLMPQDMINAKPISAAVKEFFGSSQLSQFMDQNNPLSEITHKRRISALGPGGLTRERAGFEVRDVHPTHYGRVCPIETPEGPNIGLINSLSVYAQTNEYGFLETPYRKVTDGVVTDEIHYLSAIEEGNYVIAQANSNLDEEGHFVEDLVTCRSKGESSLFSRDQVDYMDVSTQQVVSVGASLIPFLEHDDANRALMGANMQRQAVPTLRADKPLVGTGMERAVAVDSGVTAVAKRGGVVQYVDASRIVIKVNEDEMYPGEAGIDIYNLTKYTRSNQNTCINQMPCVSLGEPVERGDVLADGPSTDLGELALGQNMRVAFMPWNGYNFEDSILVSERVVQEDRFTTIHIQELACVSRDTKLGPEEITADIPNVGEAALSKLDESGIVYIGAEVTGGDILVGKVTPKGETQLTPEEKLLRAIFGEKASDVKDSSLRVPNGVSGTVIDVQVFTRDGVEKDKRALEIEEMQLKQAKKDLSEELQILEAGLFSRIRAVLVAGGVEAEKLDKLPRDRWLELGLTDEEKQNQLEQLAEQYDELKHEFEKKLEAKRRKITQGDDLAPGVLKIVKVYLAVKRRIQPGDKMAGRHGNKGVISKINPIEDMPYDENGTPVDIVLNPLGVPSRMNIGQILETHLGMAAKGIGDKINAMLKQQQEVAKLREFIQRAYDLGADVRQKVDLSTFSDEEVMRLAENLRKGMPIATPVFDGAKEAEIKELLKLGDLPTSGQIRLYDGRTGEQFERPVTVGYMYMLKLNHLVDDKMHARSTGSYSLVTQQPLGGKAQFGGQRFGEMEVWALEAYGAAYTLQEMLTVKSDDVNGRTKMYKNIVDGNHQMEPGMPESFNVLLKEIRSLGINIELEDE
Turning to `CCOc1ccc(CNC(=O)C2CC(=O)N(C3CCCC3)C2)cc1OC` (stereo not drawn), the inhibition was -2.47%.
To `COc1ccc(CC(=O)c2ccc(O)cc2O)cc1OC` belongs -2.96%; to `Cc1ccsc1C(=O)OCC(=O)c1cc2ccccc2o1`, 8.68%.
As to `O=c1c2ccccc2oc2nc3n(c(=O)c12)CCCS3`, the inhibition was 4.21%.
Turning to `Cc1nn(C)c(C)c1S(=O)(=O)N1CCc2ccccc21`, the inhibition was 27.2% (active).
For `CC(=O)c1nc(N2C(=O)C3CC=C(C)CC3C2=O)sc1C` (stereo not drawn), the inhibition was 8.57%.
With `O=C(N1CCOCC1)N1CCOCC1`, the inhibition is 0.65%.
Turning to `CC(C)Cc1cc(C(=O)NCCc2ccccc2)no1`, the inhibition is -0.72%.
For the compound `CCN(CC)c1ccc(C(=O)OCC(=O)c2ccco2)cc1`, the inhibition was 4.69%.
On to `CCNC(=O)N1CCNC(=O)C1CC(=O)Nc1ccc(C(=O)OCC)cc1` (stereo not drawn), for which the inhibition was 24.6% (active).
`COC(=O)c1ccc(NC(=O)CSc2nnc(CNc3ccc(OC)cc3)n2C)cc1`: the inhibition is 1.56%.
To `Cn1c2c(c(=O)n(C)c1=O)C1c3ccccc3OCC1C(C)(C)O2` (stereo not drawn) belongs 11.7%; to `O=C(CCS(=O)(=O)Cc1ccccc1F)NCCCN1CCCCC1`, 2.74%; to `CC1(c2ccccc2Cl)NC(=O)N(CC(=O)NC(=O)NCc2ccco2)C1=O` (stereo not drawn), 3.56%.
As to `CC(c1ccccc1)n1c(NCCCn2ccnc2)nc2c1c(=O)[nH]c(=O)n2C` (stereo not drawn), the inhibition is 6.37%.
For `CN1C(=O)c2ccc(NC(=O)c3c(F)c(F)c(F)c(F)c3F)cc2C1=O`, the inhibition is 11.6%.
Consider `Cc1ccc(C)c(NS(=O)(=O)c2cc(Br)cnc2N)c1`, for which the inhibition was -0.25%.
For `Cc1nnc(SCC(=O)N2CCc3ccccc32)n1-c1ccccc1`, the inhibition is 5.59%.
Take `CCOC(=O)CC1C(=O)NCCN1C(=O)COc1ccc(Br)cc1C` (stereo not drawn): the inhibition is 4.26%.
Turning to `CC(=O)Nc1cccc2c1[n+]([O-])c(C)c(C)[n+]2[O-]`, the inhibition is -3.37%.
Consider `COCCN(CC(=O)Nc1ccccc1C)S(=O)(=O)c1ccc(S(=O)(=O)N2CCCC2)cc1`, for which the inhibition is 4.44%.
Regarding `Cc1ccc(C)c2[nH]c(=O)c(CCNC(=O)CC(C)C)cc12`, the inhibition is 6.91%.
Consider `CC1CCN(Cc2nc3c(c(=O)n(C)c(=O)n3C)n2Cc2cccc3ccccc23)CC1`, for which the inhibition was 11.8%.
Next, `O=C(CSc1nc2[nH]ncc2c(=O)n1-c1ccccc1)N1CCCc2ccccc21`: -2.19%; `Cc1ccc(NC(=O)CN(C)S(=O)(=O)c2cnc[nH]2)cc1C`: 6.13%; `CCCN1C(=O)C(NC(C)=O)c2cc(OC)ccc21` (stereo not drawn): 8.13%.
Take `COc1cccc(N2CCN(C(=O)C3CCCN(S(=O)(=O)c4cnc[nH]4)C3)CC2)c1` (stereo not drawn): the inhibition was 6.57%.
To `COc1ccccc1C(=O)N1CCNC(=O)C1CC(=O)Nc1ccc(Cl)cc1` (stereo not drawn) belongs 7.25%; to `O=C1CC(c2ccccc2)C(=O)N1c1cccc(O)c1` (stereo not drawn), 4.1%.
To `CC(C)c1nc(-c2ccccn2)no1` belongs 4.3%; to `COc1ccc(OC)c(NC(=O)CC(Cc2ccccc2OC)C(=O)O)c1` (stereo not drawn), 4.42%.
Next, `O=CN1CCN(C2CC(=O)N(c3ccc4c(c3)OCO4)C2=O)CC1` (stereo not drawn): -2.9%.
For `C=CCn1c(COc2cccc3cccnc23)nnc1SCC(=O)OC`, the inhibition was 2.75%.
As for `COc1ccccc1C1/C(=C(/O)c2ccc(C)cc2)C(=O)C(=O)N1Cc1ccco1` (stereo not drawn), the inhibition was 10.3%.
Consider `Cc1cc(Nc2ccc(Br)cc2F)n2ncnc2n1`, for which the inhibition was -2.75%.
To `Cc1ccccc1-n1c(SCC(=O)NCc2cccs2)nnc1-c1ccncc1` belongs -3.22%.
On to `COCc1cc(C)nc(SCC(=O)Nc2cccc(C)c2)c1C#N`, for which the inhibition was 10.2%.
On to `CCC1CCCCN1CCNC(=O)c1[nH]c(C)c(C(C)=O)c1C` (stereo not drawn), for which the inhibition is 3.39%.
As to `COC(=O)CCSc1nccn1Cc1ccccc1`, the inhibition was 2.17%.
Turning to `CC(C)(C)c1cc(CN2CCN(CCC#N)CC2)cc(C(C)(C)C)c1O`, the inhibition is 2.69%.
Regarding `COc1c(C)cccc1C(=O)Nc1cc(Cl)ccc1N1CCOCC1`, the inhibition was 5.92%.
Regarding `Cn1c(=O)c2c(nc(N3CCCCCC3)n2CC(=O)c2ccc(Br)cc2)n(C)c1=O`, the inhibition is 6.56%.
Regarding `O=C(NCC1CCCO1)C(C(=O)c1ccccc1)n1cc(Cl)ccc1=O` (stereo not drawn), the inhibition is -2.02%.
Take `CCOCCCNS(=O)(=O)Cc1ccccc1`: the inhibition is 8.39%.
In the case of `COc1ccccc1-c1c(C)nn2c(C)c(C(C)=O)cnc12`, the inhibition is 1.22%.
For the compound `COCCOC(=O)C1=C(C)NC(=O)NC1c1ccc(Cl)cc1` (stereo not drawn), the inhibition is 7.31%.
Regarding `CCCOc1ccc(C2C(C(=O)c3ccc(C)o3)=C(O)C(=O)N2CCCn2ccnc2)cc1` (stereo not drawn), the inhibition is 5.52%.
With `CCOC(=O)N1CCN(C(=O)c2ccc3nc4cc(Cl)ccc4c(=O)n3c2)CC1`, the inhibition was -20.1%.
Regarding `COc1ccc(-c2nc(CS(=O)CC(=O)NCc3cccnc3)c(C)o2)cc1OC` (stereo not drawn), the inhibition is -0.41%.
Turning to `CCC(=O)Nc1cccc(NC(=O)CSc2nnnn2C2CCCC2)c1`, the inhibition was 9.82%.
For `O=C(CSc1ncccn1)NCCc1ccccc1`, the inhibition was 1.73%.
In the case of `Cc1ccc(-c2ccc(=O)n(CC(=O)NCCCN3CCCCC3)n2)cc1`, the inhibition is 5.27%.
In the case of `CC1CC(C)CN(CC(=O)Nc2ccc(S(N)(=O)=O)cc2)C1` (stereo not drawn), the inhibition was 4.05%.
In the case of `CCOc1ccc(C(C)C)cc1S(=O)(=O)n1nc(C)cc1C`, the inhibition was 5.62%.
Turning to `Cc1nc(NC(CC(C)C)C(=O)O)c2nc(C)oc2n1` (stereo not drawn), the inhibition was -1.28%.
Next, `CC(C)[C@H](NC(=O)Nc1ccc(S(N)(=O)=O)cc1)C(=O)O`: 3.2%; `O=C1CSC(=O)N1CCOCCN1C(=O)CSC1=O`: 8.19%; `Cc1cc(C)n(C(=O)c2ccc(S(=O)(=O)N3CCCC3)cc2)n1`: -6.35%.
To `CCOC(=O)C1C(=O)C=C(c2ccc(OC)cc2)CC1c1ccco1` (stereo not drawn) belongs 0.68%; to `COc1ccc(OC)c(C2N(c3ccccn3)C(=O)C3CCCN32)c1` (stereo not drawn), 5.57%.
As for `C=CCOC(=O)C1=C(C)OC(N)=C(C#N)C1c1ccc(F)cc1` (stereo not drawn), the inhibition is 0.25%.
Next, `Cn1c(=O)[nH]c(=O)c2c1nc(N1CCN(CCO)CC1)n2CCSc1nc2ccccc2s1`: 7.67%; `c1ccc(-n2ncc3c(N4CCCC4)ncnc32)cc1`: 10.9%.
